Experimental data as given in PubChem BioAssay AID1159580 (chemical genetic matrix, 2015).
Where “and” joins values, the source holds several entries; their conditions need not be identical. Equal entries are not always repeated. Out of some 5,500 compounds screened, about 2,000 (36%) were called active. Inconclusive results (about 18%) are left out. Cut-off read from the data, not from the text of the source: active = normalized growth mostly below about 0.91 (no sharp cut-off); inconclusive = no clear call, values can overlap the other calls; inactive = mostly above about 0.92. The list shows a part of the results.

Assay: chemical genetic growth profiling, strain panel (AID 1159580);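 note: tested at 20 µM; growth read once vehicle control cultures reached saturation at 30 °C; 1 = growth at the plate median or of vehicle wells; lower values mean less growth of the strain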
Details: S. cerevisiae deletion strains, growth OD

Measured: normalized growth

CC(=O)Nc1cc([As](=O)(O)O)ccc1O
inactive: locus YAL013W, strain DEP1, stronger effect = lower value 0.996 | locus YAL021C, strain ccr4, stronger effect = lower value 1.01 | locus YAL026C, strain drs2, stronger effect = lower value 1.01 | locus YAL030W, strain snc1, stronger effect = lower value 1.01 | locus YBL061C, strain skt5, stronger effect = lower value 1 | locus YBR009C, strain hhf1, stronger effect = lower value 1.01 | locus YBR021W, strain FUR4, stronger effect = lower value 1.05 | locus YBR023C, strain chs3, stronger effect = lower value 1.01 | locus YBR171W, strain sec66, stronger effect = lower value 1.01 | locus YBR229C, strain ROT2, stronger effect = lower value 1.01 | locus YBR231C, strain swc5, stronger effect = lower value 1.01 | locus YBR279W, strain paf1, stronger effect = lower value 0.999 | locus YCL011C, strain gbp2, stronger effect = lower value 1.02 | locus YCL016C, strain dcc1, stronger effect = lower value 0.994 | locus YCL029C, strain bik1, stronger effect = lower value 0.981 | locus YCL061C, strain MRC1, stronger effect = lower value 0.995 | locus YCL069W, strain vba3, stronger effect = lower value 1.01 | locus YCR088W, strain abp1, stronger effect = lower value 1.01 | locus YDL005C, strain med2, stronger effect = lower value 1 | locus YDL035C, strain GPR1, stronger effect = lower value 0.999 | locus YDL040C, strain nat1, stronger effect = lower value 1.01 | locus YDL074C, strain BRE1, stronger effect = lower value 0.936 | locus YDL101C, strain DUN1, stronger effect = lower value 0.992 | locus YDL185W, strain tfp1, stronger effect = lower value 0.945 | locus YDL192W, strain arf1, stronger effect = lower value 0.994 | locus YDR001C, strain nth1, stronger effect = lower value 1.02 | locus YDR069C, strain doa4, stronger effect = lower value 1.01 | locus YDR101C, strain arx1, stronger effect = lower value 0.936 | locus YDR137W, strain rgp1, stronger effect = lower value 1.01 | locus YDR150W, strain NUM1, stronger effect = lower value 0.997 | locus YDR159W, strain sac3, stronger effect = lower value 0.988 | locus YDR162C, strain NBP2, stronger effect = lower value 0.996 | locus YDR195W, strain ref2 0.995 | locus YDR297W, strain sur2, stronger effect = lower value 1.01 | locus YDR318W, strain mcm21, stronger effect = lower value 1 | locus YDR334W, strain swr1, stronger effect = lower value 1.02 | locus YDR335W, strain msn5, stronger effect = lower value 1.01 | locus YDR388W, stronger effect = lower value 0.997 | locus YDR392W, strain spt3, stronger effect = lower value 0.905 | locus YDR502C, strain sam2, stronger effect = lower value 1.02 | locus YEL003W, strain gim4, stronger effect = lower value 1.01 | locus YEL037C, strain rad23, stronger effect = lower value 1.01 | locus YEL061C, strain CIN8 (second series), stronger effect = lower value 1.02 | locus YEL061C, strain CIN8, stronger effect = lower value 1 | locus YER015W, strain faa2, stronger effect = lower value 0.998 | locus YER016W, strain bim1, stronger effect = lower value 1.01 | locus YER110C, stronger effect = lower value 0.983 | locus YER111C, strain swi4, stronger effect = lower value 1 | locus YER155C, strain BEM2 (second series), stronger effect = lower value 0.982 | locus YER155C, strain BEM2, stronger effect = lower value 1.01 | locus YER167W, strain BCK2, stronger effect = lower value 0.996 | locus YFR010W, strain ubp6, stronger effect = lower value 1.03 | locus YGL078C, strain dbp3, stronger effect = lower value 0.985 | locus YGL086W, strain mad1, stronger effect = lower value 0.996 | locus YGL167C, strain pmr1, stronger effect = lower value 1.01 | locus YGL173C, strain kem1, stronger effect = lower value 1.01 | locus YGL227W, strain vid30, stronger effect = lower value 1.01 | locus YGL240W, strain doc1, stronger effect = lower value 0.978 | locus YGL248W, strain PDE1, stronger effect = lower value 1.01 | locus YGL253W, strain hxk2, stronger effect = lower value 1.02 | locus YGR078C, strain PAC10, stronger effect = lower value 1 | locus YGR135W, strain pre9, stronger effect = lower value 1.01 | locus YGR252W, strain gcn5, stronger effect = lower value 1.11 | locus YHR013C, strain ard1, stronger effect = lower value 0.997 | locus YHR027C, strain rpn1, stronger effect = lower value 1.02 | locus YHR030C, strain SLT2, stronger effect = lower value 0.981 and 1.03 | locus YHR079C, strain IRE1 (second series), stronger effect = lower value 0.983 | locus YHR079C, strain IRE1, stronger effect = lower value 1.01 | locus YHR094C, strain hxt1, stronger effect = lower value 0.996 | locus YHR129C, strain ARP1, stronger effect = lower value 0.985 | locus YHR142W, strain chs7, stronger effect = lower value 1.03 | locus YHR200W, strain rpn10, stronger effect = lower value 0.991 | locus YIL066C, strain RNR3, stronger effect = lower value 0.998 | locus YIL073C, strain SPO22, stronger effect = lower value 0.99 | locus YIL125W, strain kgd1, stronger effect = lower value 0.985 | locus YIR030C, strain dcg1, stronger effect = lower value 0.992 | locus YJL092W, strain hpr5, stronger effect = lower value 1 | locus YJL095W, strain BCK1 (second series), stronger effect = lower value 1.03 | locus YJL095W, strain BCK1, stronger effect = lower value 1.03 and 1.02 | locus YJL115W, strain asf1, stronger effect = lower value 1.01 | locus YJL129C, strain trk1, stronger effect = lower value 1.01 | locus YJL134W, strain LCB3, stronger effect = lower value 0.997 | locus YJL154C, strain vps35, stronger effect = lower value 1.01 | locus YJL164C, strain tpk1, stronger effect = lower value 1 | locus YJL166W, strain qcr8, stronger effect = lower value 0.999 | locus YJL168C, strain set2, stronger effect = lower value 0.932 | locus YJL187C, strain SWE1 (second series), stronger effect = lower value 0.995 | locus YJL187C, strain SWE1, stronger effect = lower value 1.04 | locus YJR043C, strain POL32, stronger effect = lower value 0.997 | locus YJR066W, strain TOR1, stronger effect = lower value 0.961 | locus YJR075W, strain HOC1, stronger effect = lower value 0.983 | locus YKL009W, strain mrt4, stronger effect = lower value 0.956 | locus YKL068W, stronger effect = lower value 0.986 | locus YKL085W, strain MDH1 (second series), stronger effect = lower value 0.982 | locus YKL085W, strain MDH1, stronger effect = lower value 0.982 | locus YKL160W, strain elf1, stronger effect = lower value 0.981 | locus YKR001C, strain vps1, stronger effect = lower value 0.999 | locus YKR026C, strain gcn3, stronger effect = lower value 1 | locus YKR091W, strain srl3, stronger effect = lower value 1.01 | locus YLL001W, strain dnm1, stronger effect = lower value 0.99 | locus YLL026W, stronger effect = lower value 1 | locus YLL041C, strain sdh2, stronger effect = lower value 1 | locus YLR027C, strain aat2, stronger effect = lower value 1 | locus YLR039C, strain RIC1, stronger effect = lower value 1.01 | locus YLR058C, strain SHM2, stronger effect = lower value 0.994 | locus YLR102C, strain apc9, stronger effect = lower value 0.984 | locus YLR113W, strain HOG1, stronger effect = lower value 1.01 | locus YLR221C, strain rsa3, stronger effect = lower value 1.02 | locus YLR258W, strain gsy2, stronger effect = lower value 0.998 | locus YLR262C, strain YPT6 (second series), stronger effect = lower value 0.999 | locus YLR262C, strain YPT6, stronger effect = lower value 1.01 | locus YLR268W, strain sec22, stronger effect = lower value 0.964 | locus YLR320W, strain mms22, stronger effect = lower value 0.995 | locus YLR330W, strain CHS5, stronger effect = lower value 1 | locus YLR342W, strain FKS1 (second series), stronger effect = lower value 1.01 | locus YLR342W, strain FKS1, stronger effect = lower value 1.01 | locus YLR357W, strain rsc2, stronger effect = lower value 1 | locus YLR370C, strain arc18, stronger effect = lower value 1.01 | locus YLR371W, strain rom2, stronger effect = lower value 0.984 | locus YLR384C, strain iki3, stronger effect = lower value 0.998 | locus YLR418C, strain cdc73, stronger effect = lower value 0.997 | locus YML016C, strain PPZ1, stronger effect = lower value 0.995 | locus YML032C, strain rad52, stronger effect = lower value 1.03 | locus YML120C, strain ndi1, stronger effect = lower value 1.01 | locus YML124C, strain tub3, stronger effect = lower value 0.981 | locus YMR058W, strain fet3, stronger effect = lower value 1.01 | locus YMR078C, strain ctf18, stronger effect = lower value 0.976 | locus YMR125W, strain sto1, stronger effect = lower value 1 | locus YMR129W, stronger effect = lower value 1.01 | locus YMR205C, strain PFK2, stronger effect = lower value 0.994 | locus YMR223W, strain ubp8, stronger effect = lower value 1.01 | locus YMR231W, strain pep5, stronger effect = lower value 0.996 | locus YMR307W, strain GAS1, stronger effect = lower value 1.17 | locus YNL067W, strain RPL9B, stronger effect = lower value 0.983 | locus YNL071W, strain lat1, stronger effect = lower value 1.01 | locus YNL183C, strain NPR1, stronger effect = lower value 0.973 | locus YNL209W, strain ssb2, stronger effect = lower value 1.01 | locus YNL233W, strain BNI4, stronger effect = lower value 1.01 | locus YNL248C, strain rpa49, stronger effect = lower value 0.987 | locus YNL250W, strain rad50, stronger effect = lower value 0.976 | locus YNL271C, strain bni1, stronger effect = lower value 0.983 | locus YNL298W, strain CLA4, stronger effect = lower value 1 | locus YNL307C, strain MCK1, stronger effect = lower value 0.981 | locus YNL322C, strain KRE1 (second series), stronger effect = lower value 0.992 | locus YNL322C, strain KRE1, stronger effect = lower value 1 | locus YNR049C, strain mso1, stronger effect = lower value 1.01 | locus YNR052C, strain pop2, stronger effect = lower value 1 | locus YOL006C, strain TOP1, stronger effect = lower value 0.999 | locus YOL012C, strain htz1 0.886 | locus YOL147C, strain pex11, stronger effect = lower value 0.995 | locus YOR001W, strain rrp6, stronger effect = lower value 0.989 | locus YOR061W, strain CKA2, stronger effect = lower value 0.993 | locus YOR069W, strain VPS5, stronger effect = lower value 0.998 | locus YOR070C, strain gyp1, stronger effect = lower value 1 | locus YOR080W, strain dia2, stronger effect = lower value 1 | locus YOR083W, strain WHI5, stronger effect = lower value 0.978 | locus YOR106W, strain vam3, stronger effect = lower value 0.99 | locus YOR136W, strain idh2, stronger effect = lower value 0.974 | locus YOR144C, strain elg1, stronger effect = lower value 0.992 | locus YOR184W, strain ser1, stronger effect = lower value 0.988 | locus YOR231W, strain MKK1, stronger effect = lower value 1 | locus YOR265W, strain rbl2, stronger effect = lower value 0.998 | locus YOR270C, strain vph1, stronger effect = lower value 1.05 | locus YOR290C, strain snf2, stronger effect = lower value 0.993 | locus YOR316C, strain cot1, stronger effect = lower value 0.985 | locus YPL051W, strain arl3, stronger effect = lower value 1 | locus YPL078C, strain atp4, stronger effect = lower value 0.982 | locus YPL106C, strain sse1, stronger effect = lower value 0.985 | locus YPL240C, strain hsp82, stronger effect = lower value 0.998 | locus YPL241C, strain CIN2, stronger effect = lower value 1 | locus YPL256C, strain CLN2, stronger effect = lower value 1.03 | locus YPR119W, strain clb2, stronger effect = lower value 0.983 | locus YPR141C, strain kar3, stronger effect = lower value 0.988 | locus YPR163C, strain tif3, stronger effect = lower value 0.997 | locus YPR167C, strain met16, stronger effect = lower value 0.994 | strain wtn01, stronger effect = lower value 0.964
